High-throughput results as filed in PubChem.
An excerpt weighted towards active compounds, which were near 15% of everything screened.
TDP1 cell CPT: DT40-hTDP1 cell growth loss with CPT | chicken DT40 Tdp1-/-;hTDP1 cells + 20 nM CPT, ATP luminescence, 48 h | Potency, µM (series often up to 46.2 µM), usual class: inhibitors | 12% of 420,000 active; further: nearly all actives have a fitted effect of over 55% in size
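Cell growth measured by CellTiter-Glo luminescence after a minimum 48 h, 37 C compound exposure with 20 nM CPT in Tdp1-knockout DT40 cells stably expressing hTDP1, seeded 400/well; qHTS titration format.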
12-LOX inh: blocks human arachidonate 12S-lipoxygenase; P18054; purified 12hLO, xylenol orange hydroperoxide absorbance; Potency, µM (series often up to 108 µM), hits mostly inhibitors; 1.1% of 580,000 active; AID 1671190
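Purified human 12hLO (150 nM final) in 25 mM Hepes, 0.01% Triton X-100, pH 7.0 was preincubated 15 min at room temperature with compound. Then 40 uM arachidonic acid was added, 30 min. Hydroperoxide was read by Fe-XO absorbance ratio 573/405 nm.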
DT40 TDP1 no CPT: qHTS for Inhibitors of human tyrosyl-DNA phosphodiesterase 1 (TDP1): qHTS in cells in absence of CPT; 15% of 420,000 active; Potency, µM (doses to about 46.2 µM), hits mostly inhibitors; AID 686978, 2013; DT40 Tdp1-/- hTDP1 cells, no CPT, ATP luminescence, 48 h; further: nearly all actives have a fitted effect of over 55% in size
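Growth of hTDP1-complemented DT40 Tdp1-knockout cells is measured by ATP luminescence after at least 48 hr compound exposure at 37 °C, with DMSO substituting for the 20 nM CPT used in the parallel screen.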
Gal4-VP16 FLuc: Gal4-VP16 reporter inhibition counter-screen. Drosophila S2 Gal4-VP16 UAS-luciferase, luminescence, 20 h. Potency, µM (top dose mostly 53.6 µM), actives largely listed as inhibitors. 3.5% of 310,000 active;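 further: Gal4-VP16 expression switched on by copper sulfate through the metallothionein promoter; nearly all actives have a fitted effect of over 50% in size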
ELG1 repair inh: ELG1-dependent DNA repair inhibition. AID 504467. HEK293T ELG1-luciferase reporter, luminescence, 16 h; DNA damage induced by 5-fluorouridine. Potency, µM (series often up to 46.1 µM), usual class: inhibitors. 2.3% of 330,000 active; further: nearly all actives have a fitted effect of over 55% in size
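Quantitative HTS, concentration-response format. 2,000 cells/well co-treated with 5-fluorouridine and compound, 16 hr in 5% CO2 at 37 °C; ONE-Glo luminescence read after 30 min.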
RORgamma inh: inhibitors of mouse ROR gamma transcriptional activity; P51450; AID 2551; 5.4% of 310,000 active; Drosophila S2 Gal4-RORgamma UAS-luciferase reporter, 20 h; Potency, µM (top dose mostly 53.6 µM), most hits filed as inhibitors; further: nearly all actives have a fitted effect of over 60% in size
Target sequence (P51450 whole entry, looked up, the tested form may be a part): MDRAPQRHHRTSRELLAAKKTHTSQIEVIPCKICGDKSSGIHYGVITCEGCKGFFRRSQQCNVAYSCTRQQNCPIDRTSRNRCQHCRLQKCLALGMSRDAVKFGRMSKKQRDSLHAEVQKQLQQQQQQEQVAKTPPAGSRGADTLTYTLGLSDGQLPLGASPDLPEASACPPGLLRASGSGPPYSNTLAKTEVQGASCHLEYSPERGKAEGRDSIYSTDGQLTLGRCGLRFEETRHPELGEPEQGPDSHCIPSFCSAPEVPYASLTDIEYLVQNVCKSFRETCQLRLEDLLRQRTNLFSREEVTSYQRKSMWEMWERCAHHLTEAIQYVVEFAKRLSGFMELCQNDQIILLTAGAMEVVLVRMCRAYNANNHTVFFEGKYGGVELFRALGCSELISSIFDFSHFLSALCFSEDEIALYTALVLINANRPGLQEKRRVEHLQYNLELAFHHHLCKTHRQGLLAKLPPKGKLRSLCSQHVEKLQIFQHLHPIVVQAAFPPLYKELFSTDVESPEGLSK
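Luciferase reporter read in Schneider cells carrying Gal4-RORγ (mouse) and UAS-Photinus luciferase; cells given compound 1 h before 700 uM copper sulfate induction, then incubated 20 h at ambient temperature.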
Numbers stand for hits; i = inactive; ? = inconclusive; nt = no result shown; [ ] = remark or other dose. The call rests on the fitted dose curve; in most records, active means well fitted curve in the direction sought with a large enough effect; inconclusive means small, poorly fitted or top-dose-only effect, or another doubt; inactive means no such curve, though single readings can be large; an effect the other way counts as inactive or inconclusive.

SMILES	TDP1 cell CPT	12-LOX inh	DT40 TDP1 no CPT	Gal4-VP16 FLuc	ELG1 repair inh	RORgamma inh
CCOC(=O)[C@]12CCC=C1N(Cc1ccc(Cl)cc1Cl)C(=O)[C@H](CC(=O)NCC1CCCCC1)C2	?	i	?	nt	nt	nt
CC1c2ccsc2CCN1CC(O)COc1ccc(-c2ccccc2)cc1 (configuration not stated)	nt	i	nt	nt	nt	nt
Cc1nc2cc(NC(=O)CC(C)(C(=O)O)C(C)C)ccc2o1 (configuration not stated)	nt	i	nt	nt	nt	nt
CN(C)C(=O)C1CN(C(=O)c2ccc(C#N)cc2)CC12CCOCC2 (configuration not stated)	nt	i	nt	nt	nt	nt
CC(C)CNC(=S)Nc1ccc(Oc2ccccc2)cc1	?	?	?	4µM	i	3.5µM
Cc1ccc(Nc2c3c(nc4ncnn24)CC(C)CC3)cc1 (configuration not stated)	?	i	?	?	i	18µM
CCOCC(=O)N1CCc2ccccc21	i	i	18µM	i	i	i
Cc1ccc(C(=O)Nc2c(C)cc(C)c3cccnc23)cc1	?	i	16µM	i	i	i
Nc1nc(N)c2[nH]cnc2n1	6.5µM	i	8.2µM	nt	nt	nt
CC(=C\c1ccccc1)/C=C1/SC(=S)N(CCCC(=O)O)C1=O	i	i	i	0.63µM	?	?
CCOc1ccc(/C=N/Nc2nc(=O)[nH]nc2C)cc1OC	i	i	i	i	?	12.6µM
COc1ccc(C2C(C(=O)OC(C)C)=C(C)Nc3nc4ccccc4n32)cc1 (configuration not stated)	nt	i	nt	nt	nt	nt
CC(/C=C1\SC(=S)N(CCCC(=O)Nc2ccc(C(=O)O)cc2)C1=O)=C\c1ccccc1	?	45µM	?	i	?	i
Cc1ccc(C(=O)N2CCN(c3ccc(NC(=O)c4cc(C)cc(C)c4)cc3)CC2)cc1	?	i	?	i	i	i
C=CCn1c(COc2ccccc2F)nnc1SCC(=O)c1c[nH]c2ccccc12	25.9µM	i	23.1µM	?	?	i
O=Cc1ccccc1-c1ccc(F)cc1F	nt	i[12.5 µM]	nt	nt	nt	nt
CC(C)(C)c1nc2ccc(Cl)cn2c1CC1CCCCC1	?	i	?	nt	nt	nt
COCCCn1c(-c2ccc(Cl)cc2)n[nH]c1=S	i	?	i	12.6µM	i	17.8µM
Cc1ccc(Cc2ccc(C(=O)NNC(N)=S)o2)cc1	i	i	i	i	i	10µM
Cc1ccccc1OCC(=O)OCC(=O)Nc1ccc(Cl)cn1	i	i	i	nt	i	nt
O=C(O)CN1C(=O)/C(=C\C(Br)=C\c2ccccc2)SC1=S	?	35µM	?	?	?	?
CCOC(=O)C1C(=O)Oc2ccc3ccccc3c2C1C1CCOC1=O (configuration not stated)	?	i	14.6µM	i	i	i
O=C(CCc1nc2sc3c(c2c(=O)[nH]1)CCC3)NCc1ccccc1	nt	i	nt	nt	nt	nt
O=C(CSCC(=O)OCn1nnc2ccccc2c1=O)Nc1ccc(Cl)cc1	21µM	i	?	i	i	i
CC(=O)Nc1cccc(-c2ccnc3c2CC(C)(C(=O)Nc2cccc(Oc4ccccc4)c2)O3)c1 (configuration not stated)	16.4µM	?	20.6µM	nt	nt	nt
SMILES	TDP1 cell CPT	12-LOX inh	DT40 TDP1 no CPT	Gal4-VP16 FLuc	ELG1 repair inh	RORgamma inh
CC(C)c1ccc(C(C(=O)NC2CCCC2)N(C(=O)c2cnccn2)c2cccs2)cc1 (configuration not stated)	nt	i	nt	nt	nt	nt
COc1ccc(S(=O)(=O)N(C)[C@H]2C[C@H]3c4cc(-c5ccccc5)ccc4CCN3C(=O)[C@H]2[C@H](C)O)cc1	?	?	21µM	nt	nt	nt
Cc1ccc2c(n1)sc1c(-c3ccc(Br)cc3)c(C#N)c(N)nc12	?	?	18µM	i	i	i
COc1ccc(N2CCN(C(=O)CSCc3ccc(C)cc3)CC2)cc1	21µM	?	18µM	nt	nt	nt
CC(C)CC1=NN2C(=N)/C(=C\c3coc4ccccc4c3=O)C(=O)N=C2S1	?	?	i	i	?	i
CN1Cc2nc(Nc3ccccc3F)ccc2OCC1=O	nt	i	nt	nt	nt	nt
CC(=O)c1c2c3c(cccc3n(C)c1=O)C(=O)c1ccccc1-2	i	nt	i	i	i	i
CC(=O)c1ccc(NC(=S)NC(C)c2ccc(Cl)cc2Cl)cc1 (configuration not stated)	?	?	29µM	i	i	11µM
CC1CCc2c(sc(NC(=O)CSc3ncn[nH]3)c2C#N)C1 (configuration not stated)	?	i	23µM	0.079µM	i	0.32µM
COc1ccc(C(=O)c2cnc3ccccc3c2-c2ccccc2)cc1	i	i	?	i	?	i
Cc1cnn(CC(=O)N2CCC(Cn3c(C)cnc3C3CC3)CC2)c1	nt	i	nt	nt	nt	nt
c1ccc2c(c1)OCC(CNCC1COc3ccccc3O1)O2 (configuration not stated)	i	i	i	i	i	i
CCOC(=O)C1(CC2CC2)CCN(C(=O)c2cc(OC)nc3ccccc23)CC1	?	i	?	i	i	i
O=C(c1ccccc1)c1cccc(NC(=O)c2ccco2)c1	?	i	?	i	?	i
Cc1nnc(NC(=O)c2sc3ccccc3c2Cl)s1	i	i	?	8.9µM	?	?
CCOc1ccccc1N(C)S(=O)(=O)c1ccc2c(c1)CC(C)N2C(=O)C1CC1 (configuration not stated)	23µM	i	16µM	i	i	i
CCOC(=O)c1c(C)n(-c2ccccc2)c2ccc(O)c(CN(C)C)c12	11.6µM	i	14.6µM	i	i	i
COC(=O)c1c(C)[nH]c(-c2csc(NC3CC3)n2)c1C	nt	31.6µM	nt	nt	nt	nt
COc1ccc(N(Cc2cc(=O)[nH]c3ccccc23)C(=O)CCl)cc1	2.1µM	?	2.1µM	?	?	i[1.91 µM]
Cc1ccc(C)c(COC(=O)c2cc(S(=O)(=O)N3CCCCC3)ccc2N2CCOCC2)c1	?	i	13µM	nt	?	nt
COc1ccccc1CNC(=O)c1cc(-c2ccccc2)nn1Cc1cc(C)no1	?	i	?	nt	i	nt
COc1ccccc1NC(=O)C1CCN(S(=O)(=O)c2ccc3c(c2)CC(C)N3C(C)=O)CC1 (configuration not stated)	?	i	?	i	i	i
CS(=O)(=O)N(CCCC(=O)Nc1ccccc1C(=O)NCC1CCCO1)c1ccccc1 (configuration not stated)	nt	i	nt	nt	nt	nt
Cc1cc(F)ccc1-c1cc(C(=O)NC2CCCCC2)[nH]n1	i	i	i	nt	nt	nt
O=S(=O)(c1ccccc1)c1cnc(-c2ccccc2)nc1N1CCCC1	i	i	18µM	i	i	i
COc1cccc2c1C(=O)C=C(C)C2=O	2.91µM	?	4.61µM	7.08µM	?	11.2µM
